Source: PubChem (National Center for Advancing Translational Sciences (NCATS))
VP16 counter – inhibits Gal4-VP16 luciferase reporter, ROR gamma counter-screen. Drosophila S2 Gal4-VP16 UAS-luciferase, luminescence, 20 h. AID 2546. hit rate 3.5% among 310,000. Potency, µM (highest dose often 53.6 µM), without a hit: top-dose activity, negative = inhibition, usual class: inhibitors;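 note: Gal4-VP16 expression switched on by copper sulfate through the metallothionein promoter; % is set by controls: 0 for no effect and ±100 for the full control effect; nearly all actives have a fitted effect of over 50% in size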
RORgamma inh – blocks mouse ROR gamma transcriptional activity. P51450. Drosophila S2 Gal4-RORgamma UAS-luciferase reporter, 20 h. Potency, µM (doses to about 53.6 µM), without a hit: at the highest dose activity change, negative = inhibition, actives largely listed as inhibitors. hit rate 5.4% among 310,000. AID 2551; note: % is set by controls: 0 for no effect and ±100 for the full control effect; nearly all actives have a fitted effect of over 60% in size
Target sequence (P51450 whole entry, looked up, the tested form may be a part): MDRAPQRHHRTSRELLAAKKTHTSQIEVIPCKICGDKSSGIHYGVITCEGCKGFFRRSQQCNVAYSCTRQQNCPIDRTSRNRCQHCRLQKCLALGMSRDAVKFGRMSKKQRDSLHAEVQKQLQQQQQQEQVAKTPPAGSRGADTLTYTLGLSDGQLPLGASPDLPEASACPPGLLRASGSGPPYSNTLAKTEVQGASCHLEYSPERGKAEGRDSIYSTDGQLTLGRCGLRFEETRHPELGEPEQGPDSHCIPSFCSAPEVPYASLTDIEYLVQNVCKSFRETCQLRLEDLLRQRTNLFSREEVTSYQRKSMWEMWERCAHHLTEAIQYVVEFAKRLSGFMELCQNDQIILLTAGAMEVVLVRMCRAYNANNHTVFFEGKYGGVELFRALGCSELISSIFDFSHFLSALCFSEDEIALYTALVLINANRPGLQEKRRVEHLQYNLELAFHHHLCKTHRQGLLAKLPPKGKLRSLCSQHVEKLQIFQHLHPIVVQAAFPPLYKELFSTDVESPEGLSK
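A Gal4/UAS one-hybrid system in insect cells: metallothionein-promoter Gal4–ROR gamma fusion plus Photinus luciferase reporter. Copper sulfate 700 uM final, 20 hr ambient incubation, luminescent detection after 10 min with reagent.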
TGFb inhibitor – TGF-b pathway inhibition; HepG2 CAGA-GFP TGF-b/SMAD3 reporter, GFP fluorescence, 18 h; TGF-beta stimulated, 500 pg/mL final; Potency, µM (doses to about 46.1 µM), for the others: at the top dose activity, negative = inhibition, actives largely listed as inhibitors; hit rate 1.2% among 410,000; AID 588855; note: % is set by controls: 0 for no effect and ±100 for the full control effect; nearly all actives have a fitted effect of over 65% in size
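Using HEPG2 CAGA-GFP reporter cells at 1000 cells/well, we pinned test compounds, stimulated with recombinant TGF-beta (500 pg/mL final) and measured total well GFP after 18 h.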
ATXN viability – reduces viability in counter-screen for ATXN expression inhibitors; S2 cells (HEK-293 line with an ATXN2-luciferase reporter) viability, CellTiter-Fluor protease fluorescence, 24 h; Potency, µM (top dose mostly 56.7 µM), actives largely listed as cytotoxic; hit rate 0.49% among 400,000; AID 651635; note: nearly all actives have a fitted effect of over 40% in size
ATXN2 expr inh – reduces ATXN2 reporter expression in HEK-293 cells. HEK-293 ATXN2-luciferase reporter, luminescence, 24 h. Potency, µM (titrated, usually from 57 µM), for the others: at the highest dose activity change, negative = inhibition, actives largely listed as inhibitors. hit rate 0.72% among 360,000. AID 1745845; note: % is set by controls: 0 for no effect and ±100 for the full control effect; nearly all actives have a fitted effect of over 55% in size
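qHTS (up to 57 uM final) was run with 24 h compound exposure of reporter cells at 37 °C. Each well was multiplexed: SteadyGlo luminescence measured ATXN2-luciferase expression after a fluorogenic Gly-Phe-AFC viability readout (25 uM final).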
HepG2 viability – kills HepG2 cells in TGF-b inhibitor counter-screen; HepG2 CAGA-GFP viability, ATP luminescence, 18 h; Potency, µM (titrated, usually from 46.1 µM), without a hit: at the highest dose activity change, negative = cytotoxicity, most hits filed as cytotoxic; hit rate 0.76% among 410,000; AID 588856
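CellTiter-Glo luminescence gave cytotoxicity after 18 hours at 37 degrees C. The cells were HepG2 CAGA-GFP in 1% FBS DMEM, stimulated with 500 pg/mL TGF-beta after compound addition. %Activity was normalised to no-cell wells (complete cell-killing) and DMSO (no toxicity), and curves were fitted and classified.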
* marks the source's active call; other numbers are inactive results; i = inactive; ? = inconclusive; · = no result given; ! = not active in a repeat; [ ] = remark or other dose. A selection: hits, their analogues and other compounds. The true share with any hit is near 6.3%. Calls come from the whole dose curve; as a rule, active = well fitted curve in the direction sought with a large enough effect; inconclusive = small, poorly fitted or top-dose-only effect, or another doubt; inactive = no such curve, though single readings can be large; an effect the other way counts as inactive or inconclusive. Potency is the fitted concentration of half-maximal effect.

SMILES	VP16 counter	RORgamma inh	TGFb inhibitor	ATXN viability	ATXN2 expr inh	HepG2 viability
CC(C)Cc1ccc(C(C)/C=C2/CCC(CN3CCCCC3)C2=O)cc1 (centres undefined)	·	·	16µM*	·	?	-72%
COc1ccc(OCCNC(=O)C2(C)CCN2Cc2ccc3ccccc3c2)cc1 (centres undefined)	·	·	14µM*	?	?	-56%
CC1CCN(C(=S)c2cn(Cc3ccc(F)cc3)c3ccccc23)CC1	11µM*	5µM*	-8%	?	-24%	-5%
CCc1ccc(-n2nc(C)c3c(C)cc(=O)n(CC(=O)N(CC)Cc4ccccc4)c32)cc1	·	·	3%	i	3%	-5%
CC(c1ccccc1)n1c(-c2ccccc2)n[nH]c1=S (centres undefined)	·	·	12%	·	·	-4%
COc1cc(OC)cc(C(=O)NC(=S)N2CCCCC2c2cccnc2)c1 (centres undefined)	4µM*	38%	10%	i	-3%	-10%
Cc1cn2c(=O)c(S(=O)(=O)NCc3ccccc3Cl)c(C)nc2s1	·	·	26%	·	·	9%
OCCNCc1cc(Br)ccc1OCc1ccc(Cl)cc1	-9%	27%	?	i	-11%	-51%
Cc1ccc(NC(=S)NC(=O)C2CC2)c(C)c1	7.1µM*	5µM*	-17%	i	56%	-11%
COc1ccc(NC(=O)[C@H](C)NS(=O)(=O)c2ccc(NC(C)=O)cc2)cc1Cl	·	·	-12%	i	·	-1%
CCCn1c(NC(=O)c2ccco2)nc2ccccc21	-10%	-3%	-7%	?	-25%	-4%
Cc1ccc(-c2cnc3ccccc3n2)cc1C	?	10µM*	-15%	i	·	-63%
S=c1[nH]nc(-c2ccccn2)n1/N=C/c1ccc(Cl)cc1	-19%	13µM*	3%	i	-9%	7%
CCOc1ccc(-c2cc(C(=O)NCCCn3ccnc3)c3cc(Br)ccc3n2)cc1	?	?	14µM*	?	-18%	-92%
Cc1cc(SCC(=O)NCCC2=CCCCC2)nc2ccccc12	6.3µM*	?	-21%	i	-23%	-12%
S=c1[nH]nc(-c2cccs2)n1C1CCCCC1	-10%	0%	7%	i	-4%	16%
O=S(=O)(NCC(Nc1ccc(Cl)cc1)c1ccccc1)c1ccc(Cl)cc1 (centres undefined)	?	?	13µM*	i	?	-66%
Oc1ccc(Nc2nc(-c3ccccc3)nc3ccccc23)cc1	-2%	3%	-10%	i	1%	-9%
COc1ccc(-c2nc3ccc(C)cn3c2CC(C)(C)C)cc1OC	·	·	?	·	28µM*	-52%
CC(C)(C)C(=O)N1CCN(c2nc3ccc(Cl)cc3s2)CC1	-4%	36%	0%	?	-23%	3%
Cc1ccc(-c2n[nH]c(=S)n2/N=C/c2ccc(C)o2)cc1	3.5µM*	5µM*	?	i	2%	16%
CC(C)NC(=S)NC(=O)/C=C/c1cccc2ccccc12	4.5µM*	1.4µM*	-5%	i	-17%	-17%
Cc1ccc(CNc2ncnc3nc[nH]c23)cc1	·	·	10%	·	·	-1%
O=C(c1cccs1)N1CCCC1	1%	-13%	-5%	i	4%	-14%
O=C(CSc1nnc(NC(=O)c2ccccc2)s1)NCc1ccco1	?	?	-3%	i	-17%	-9%
SMILES	VP16 counter	RORgamma inh	TGFb inhibitor	ATXN viability	ATXN2 expr inh	HepG2 viability
CC(C)Cn1c(-c2ccco2)n[nH]c1=S	?	10µM*	-17%	i	6%	1%
Oc1cc2c(cc1O)C1c3ccc(O)c(O)c3OCC1(O)C2 (centres undefined)	13µM*!	?	-20%	?	-32%	-21%
COc1ccc(-c2cc(C(=O)c3c(N)n(C)c(=O)n(C)c3=O)c3ccccc3n2)cc1	11µM*	14µM*	?	?	·	-51%
CCN(CC)S(=O)(=O)c1ccc(-c2nnc(SCC(=O)Nc3nc(C)cs3)o2)cc1	-28%	?	?	i	-11%	-8%
NC(=O)CC(NC(=O)Cc1cccc2ccccc12)c1ccc(N2CCCCCC2)c([N+](=O)[O-])c1 (centres undefined)	-1%	13%	-28%	?	-12%	-17%
O=C(CN1CCOCC1)NNC(=S)Nc1ccc(Cl)cc1	4%	-34%	2%	i	8%	9%
COc1ccc(NC(=S)Nc2cccc([N+](=O)[O-])c2)cc1	-30%	13µM*	-17%	i	3%	-6%
CC(C)C(=O)N1CCN(c2ccc(NC(=S)NC(=O)c3cc4ccccc4o3)cc2)CC1	?	5µM*	-8%	i	6%	32%
COc1cc(NS(C)(=O)=O)ccc1Nc1c2ccccc2nc2ccccc12	1%	20µM*	?	?	0.25µM*	-98%
COc1ccc(NC(=S)NC(NC(=O)c2ccc(Cl)cc2Cl)C(Cl)(Cl)Cl)c([N+](=O)[O-])c1 (centres undefined)	-20%	?	11µM*	?	?	-43%
COc1ccc(/C=C/C(=O)Nc2cccc(S(=O)(=O)N3CCCC3)c2)cc1OC	0%	?	-16%	i	?	-14%
O=C(O)COc1ccccc1/C=N/NC(=O)c1ccc2c(c1)OCCO2	?	?	27%	i	·	8%
Cc1ccn(-c2n[nH]c(C)c2[N+](=O)[O-])n1	-5%	13µM*	-19%	i	-14%	-9%
NS(=O)(=O)c1ccc2c(c1)C(=NO)c1cc(S(N)(=O)=O)ccc1-2	-7%	-13%[1.91 µM]	2%	i	-3%	0%
CCOCCCNC1=C(Cl)C(=O)c2ccccc2C1=O	?	-42%	?	i	-36%	-57%
Cc1ccc(-c2nc(CS(=O)CC(=O)N3CCN(c4ccc(F)cc4)CC3)c(C)o2)cc1 (centres undefined)	1%	27%	?	?	·	-36%
COc1ccc(/C=C2\SC(=S)N(CCC(=O)Nc3ccc(C(=O)O)cc3)C2=O)cc1	5%	-39%	17%	i	·	3%
CC/C(=N\NC(=O)OC)c1ccc(OC(F)F)cc1	-21%	1%	3%	i	-20%	10µM*
O=c1[nH]c(SCc2nc3ccccc3n2Cc2ccccc2)nc2ccccc12	?	4.5µM*	-5%	i	0%	-38%
